Targets with a hit are over-represented here; the source holds about 7,900 in all. About 0.6% of all pairs of compound and target were hits. Values without a mark were called inactive.
What was measured:
Test in all cases: log2 fold change, soluble protein after heating vs DMSO (PISA); higher = thermal stabilisation; K562 cells, 10 uM, 30 min; active = over 0.2 and 3.5 SD of the protein, either way, in both replicates (recomputed)
[1] = compound: COC1=CC=C(C=C1)CN2C=CC3=C2C=C(C=C3)C(=O)NO
Summary of the method: (§1)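 Quantification of soluble protein used TMTpro 16plex LC-MS/MS, with channel sums equalised. Samples were the supernatant after 21,000xg for 90 min of pooled aliquots from K562 cells (2×10^6 cells/mL) treated with 10 μM compound for 30 min, heated for 3 min over 48°C-58°C, and extracted in PBS with 0.5% NP-40 at 4°C. Values, from duplicates, describe thermal stability against control samples on a log2 fold-change scale.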

filanesib = compound: CON(C)C(=O)N1N=C(c2cc(F)ccc2F)S[C@@]1(CCCN)c1ccccc1 [filanesib]
Summary of the method: as §1

zotarolimus = compound: CO[C@H]1C[C@@H]2CC[C@@H](C)[C@@](O)(O2)C(=O)C(=O)N2CCCC[C@H]2C(=O)O[C@H]([C@H](C)C[C@@H]2CC[C@H](n3cnnn3)[C@H](OC)C2)CC(=O)[C@H](C)/C=C(\C)[C@@H](O)[C@@H](OC)C(=O)[C@H](C)C[C@H](C)/C=C/C=C/C=C/1C [zotarolimus]
Summary of the method: as §1

idasanutlin = compound: COc1cc(C(=O)O)ccc1NC(=O)[C@@H]1N[C@@H](CC(C)(C)C)[C@](C#N)(c2ccc(Cl)cc2F)[C@H]1c1cccc(Cl)c1F [idasanutlin]
Summary of the method: as §1

alisertib = compound: COc1cc(Nc2ncc3c(n2)-c2ccc(Cl)cc2C(c2c(F)cccc2OC)=NC3)ccc1C(=O)O [alisertib]
Summary of the method: as §1

[2] = compound: COc1cc2nc(-c3cc(F)ccc3O)nc(N[C@@H]3CNC[C@H]3C(C)(C)O)c2cc1OC
Summary of the method: as §1

gefitinib = compound: COc1cc2ncnc(Nc3ccc(F)c(Cl)c3)c2cc1OCCCN1CCOCC1 [gefitinib]
Summary of the method: as §1

[3] = compound: COc1cccc2cc(-c3nc([C@H]4CC[C@H](C(=O)O)CC4)n4ncnc(N)c34)[nH]c12
Summary of the method: as §1

lapatinib = compound: CS(=O)(=O)CCNCc1ccc(-c2ccc3ncnc(Nc4ccc(OCc5cccc(F)c5)c(Cl)c4)c3c2)o1 [lapatinib]
Summary of the method: as §1

pictilisib = compound: CS(=O)(=O)N1CCN(Cc2cc3nc(-c4cccc5[nH]ncc45)nc(N4CCOCC4)c3s2)CC1 [pictilisib]
Summary of the method: as §1

[4] = compound: CS(=O)(=O)c1ccc(-c2cnc(N)c(C(=O)Nc3ccccc3)n2)cc1
Summary of the method: as §1

crizotinib = compound: C[C@@H](Oc1cc(-c2cnn(C3CCNCC3)c2)cnc1N)c1c(Cl)ccc(F)c1Cl [crizotinib]
Summary of the method: as §1

[5] = compound: C[C@@H]1COCCN1C2=NC(=NC(=C2)C3(CC3)S(=O)(=O)C)C4=C5C=CNC5=CC=C4
Summary of the method: as §1

[6] = compound: C[C@H](C1=CC=C(C=C1)C(=O)NC2=C3C=CNC3=NC=C2)N
Summary of the method: as §1

duvelisib = compound: C[C@H](Nc1ncnc2nc[nH]c12)c1cc2cccc(Cl)c2c(=O)n1-c1ccccc1 [duvelisib]
Summary of the method: as §1

gandotinib = compound: Cc1cc(Nc2cc(CN3CCOCC3)c3nc(C)c(Cc4ccc(Cl)cc4F)n3n2)n[nH]1 [gandotinib]
Summary of the method: as §1

tozasertib = compound: Cc1cc(Nc2cc(N3CCN(C)CC3)nc(Sc3ccc(NC(=O)C4CC4)cc3)n2)n[nH]1 [tozasertib]
Summary of the method: as §1

[7] = compound: Cc1cc(SCc2sc(-c3ccc(C(F)(F)F)cc3)nc2C)ccc1OCC(=O)O
Summary of the method: as §1

doramapimod = compound: Cc1ccc(-n2nc(C(C)(C)C)cc2NC(=O)Nc2ccc(OCCN3CCOCC3)c3ccccc23)cc1 [doramapimod]
Summary of the method: as §1

ispinesib = compound: Cc1ccc(C(=O)N(CCCN)[C@@H](c2nc3cc(Cl)ccc3c(=O)n2Cc2ccccc2)C(C)C)cc1 [ispinesib]
Summary of the method: as §1

Chain of UniProt Q9H0R6 (Q9H0R6 whole entry, looked up): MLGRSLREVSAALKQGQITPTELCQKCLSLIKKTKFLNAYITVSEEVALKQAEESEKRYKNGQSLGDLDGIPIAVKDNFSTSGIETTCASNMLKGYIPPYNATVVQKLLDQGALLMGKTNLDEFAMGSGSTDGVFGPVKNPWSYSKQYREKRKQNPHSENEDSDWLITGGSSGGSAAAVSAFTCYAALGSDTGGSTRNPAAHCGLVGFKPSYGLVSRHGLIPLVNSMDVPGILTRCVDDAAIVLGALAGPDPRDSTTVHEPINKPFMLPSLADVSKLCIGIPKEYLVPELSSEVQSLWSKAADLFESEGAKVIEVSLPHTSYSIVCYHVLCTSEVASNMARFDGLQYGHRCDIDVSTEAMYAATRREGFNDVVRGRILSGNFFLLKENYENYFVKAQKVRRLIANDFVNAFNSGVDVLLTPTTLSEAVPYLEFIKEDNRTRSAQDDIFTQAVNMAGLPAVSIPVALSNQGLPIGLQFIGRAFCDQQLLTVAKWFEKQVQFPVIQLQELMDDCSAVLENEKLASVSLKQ
Chain of UniProt P53801 (P53801 whole entry, looked up): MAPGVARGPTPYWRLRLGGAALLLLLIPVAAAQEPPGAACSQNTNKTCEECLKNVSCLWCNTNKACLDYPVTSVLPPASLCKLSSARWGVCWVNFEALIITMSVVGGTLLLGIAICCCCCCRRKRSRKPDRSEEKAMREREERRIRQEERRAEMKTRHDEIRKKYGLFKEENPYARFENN
Chain of UniProt Q16537 (Q16537 whole entry, looked up): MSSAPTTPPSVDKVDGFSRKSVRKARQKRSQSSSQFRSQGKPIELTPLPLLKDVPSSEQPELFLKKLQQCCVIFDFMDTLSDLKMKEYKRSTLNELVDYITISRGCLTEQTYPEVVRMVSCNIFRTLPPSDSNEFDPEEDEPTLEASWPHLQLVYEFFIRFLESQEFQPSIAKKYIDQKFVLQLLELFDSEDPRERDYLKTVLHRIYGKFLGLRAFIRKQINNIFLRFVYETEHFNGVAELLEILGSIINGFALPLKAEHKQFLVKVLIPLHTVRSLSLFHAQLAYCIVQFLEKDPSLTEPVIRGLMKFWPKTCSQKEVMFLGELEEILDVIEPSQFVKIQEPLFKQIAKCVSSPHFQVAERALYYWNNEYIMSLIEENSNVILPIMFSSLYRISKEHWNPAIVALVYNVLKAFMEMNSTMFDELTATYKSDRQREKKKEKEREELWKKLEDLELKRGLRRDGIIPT
Chain of UniProt P06737 (P06737 whole entry, looked up): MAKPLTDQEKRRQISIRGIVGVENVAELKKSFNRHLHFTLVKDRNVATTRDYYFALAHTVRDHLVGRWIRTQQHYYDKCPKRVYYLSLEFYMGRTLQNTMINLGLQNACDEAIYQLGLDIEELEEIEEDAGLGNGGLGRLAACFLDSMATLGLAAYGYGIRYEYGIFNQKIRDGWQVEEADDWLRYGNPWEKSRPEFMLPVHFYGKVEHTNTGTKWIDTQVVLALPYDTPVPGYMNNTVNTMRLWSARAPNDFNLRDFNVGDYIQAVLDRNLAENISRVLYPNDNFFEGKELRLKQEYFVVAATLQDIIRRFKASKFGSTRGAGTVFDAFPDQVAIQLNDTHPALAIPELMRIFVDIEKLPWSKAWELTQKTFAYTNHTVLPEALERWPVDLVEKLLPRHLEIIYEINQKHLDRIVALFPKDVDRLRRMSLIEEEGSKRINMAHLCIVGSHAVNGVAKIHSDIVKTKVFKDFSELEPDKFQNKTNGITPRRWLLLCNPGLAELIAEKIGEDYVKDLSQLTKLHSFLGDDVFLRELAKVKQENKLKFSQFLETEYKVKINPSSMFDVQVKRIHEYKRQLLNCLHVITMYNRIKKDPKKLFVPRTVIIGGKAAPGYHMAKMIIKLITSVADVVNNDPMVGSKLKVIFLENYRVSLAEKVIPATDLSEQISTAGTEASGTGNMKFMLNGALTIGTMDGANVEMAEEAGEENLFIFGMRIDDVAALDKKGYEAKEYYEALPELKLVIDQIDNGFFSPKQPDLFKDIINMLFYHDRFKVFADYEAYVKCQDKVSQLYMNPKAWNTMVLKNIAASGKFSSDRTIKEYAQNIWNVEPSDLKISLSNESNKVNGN
Chain of UniProt Q96A00 (Q96A00 whole entry, looked up): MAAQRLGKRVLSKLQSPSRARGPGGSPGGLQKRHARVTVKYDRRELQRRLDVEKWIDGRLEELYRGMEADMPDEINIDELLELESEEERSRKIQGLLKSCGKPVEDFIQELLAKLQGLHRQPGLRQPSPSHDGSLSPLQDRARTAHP
Chain of UniProt P48556 (P48556 whole entry, looked up): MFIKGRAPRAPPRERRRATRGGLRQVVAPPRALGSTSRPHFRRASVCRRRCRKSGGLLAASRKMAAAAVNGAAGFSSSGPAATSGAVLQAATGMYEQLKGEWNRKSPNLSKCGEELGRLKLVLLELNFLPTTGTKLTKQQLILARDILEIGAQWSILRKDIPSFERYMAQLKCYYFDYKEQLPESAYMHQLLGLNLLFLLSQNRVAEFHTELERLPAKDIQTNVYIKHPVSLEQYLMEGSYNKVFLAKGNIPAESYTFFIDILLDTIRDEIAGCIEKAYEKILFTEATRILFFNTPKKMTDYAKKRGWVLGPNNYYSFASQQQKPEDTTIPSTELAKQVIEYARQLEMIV
Chain of UniProt Q9NW08 (Q9NW08 whole entry, looked up): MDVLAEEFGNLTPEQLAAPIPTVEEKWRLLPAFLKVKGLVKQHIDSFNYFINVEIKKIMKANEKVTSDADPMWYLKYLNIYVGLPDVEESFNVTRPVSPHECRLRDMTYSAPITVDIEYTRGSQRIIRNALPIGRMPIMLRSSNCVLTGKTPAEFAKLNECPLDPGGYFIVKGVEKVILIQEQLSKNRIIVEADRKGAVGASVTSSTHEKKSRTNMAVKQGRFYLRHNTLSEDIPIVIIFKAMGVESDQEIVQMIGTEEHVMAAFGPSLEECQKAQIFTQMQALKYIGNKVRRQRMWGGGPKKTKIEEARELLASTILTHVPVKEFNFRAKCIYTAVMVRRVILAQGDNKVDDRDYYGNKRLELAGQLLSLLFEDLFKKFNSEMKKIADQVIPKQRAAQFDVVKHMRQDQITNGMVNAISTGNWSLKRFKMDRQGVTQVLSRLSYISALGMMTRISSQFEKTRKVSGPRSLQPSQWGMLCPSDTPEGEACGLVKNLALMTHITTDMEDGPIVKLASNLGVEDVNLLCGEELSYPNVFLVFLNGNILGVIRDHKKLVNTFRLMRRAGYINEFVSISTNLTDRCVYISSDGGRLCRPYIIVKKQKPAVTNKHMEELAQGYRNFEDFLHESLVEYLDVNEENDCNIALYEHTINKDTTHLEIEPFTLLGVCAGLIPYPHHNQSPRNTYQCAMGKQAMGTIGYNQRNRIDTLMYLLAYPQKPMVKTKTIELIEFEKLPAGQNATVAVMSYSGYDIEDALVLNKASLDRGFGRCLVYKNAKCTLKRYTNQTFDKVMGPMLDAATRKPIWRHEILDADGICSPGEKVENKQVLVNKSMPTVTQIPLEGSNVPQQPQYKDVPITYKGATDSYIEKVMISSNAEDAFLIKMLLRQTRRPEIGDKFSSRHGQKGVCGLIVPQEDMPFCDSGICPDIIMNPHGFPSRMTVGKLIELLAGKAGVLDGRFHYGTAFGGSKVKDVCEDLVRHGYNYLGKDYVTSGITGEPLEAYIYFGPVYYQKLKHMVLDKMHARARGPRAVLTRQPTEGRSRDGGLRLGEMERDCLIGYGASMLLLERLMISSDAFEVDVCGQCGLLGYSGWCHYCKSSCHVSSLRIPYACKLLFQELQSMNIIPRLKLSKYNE
Chain of UniProt P05771 (P05771 whole entry, looked up): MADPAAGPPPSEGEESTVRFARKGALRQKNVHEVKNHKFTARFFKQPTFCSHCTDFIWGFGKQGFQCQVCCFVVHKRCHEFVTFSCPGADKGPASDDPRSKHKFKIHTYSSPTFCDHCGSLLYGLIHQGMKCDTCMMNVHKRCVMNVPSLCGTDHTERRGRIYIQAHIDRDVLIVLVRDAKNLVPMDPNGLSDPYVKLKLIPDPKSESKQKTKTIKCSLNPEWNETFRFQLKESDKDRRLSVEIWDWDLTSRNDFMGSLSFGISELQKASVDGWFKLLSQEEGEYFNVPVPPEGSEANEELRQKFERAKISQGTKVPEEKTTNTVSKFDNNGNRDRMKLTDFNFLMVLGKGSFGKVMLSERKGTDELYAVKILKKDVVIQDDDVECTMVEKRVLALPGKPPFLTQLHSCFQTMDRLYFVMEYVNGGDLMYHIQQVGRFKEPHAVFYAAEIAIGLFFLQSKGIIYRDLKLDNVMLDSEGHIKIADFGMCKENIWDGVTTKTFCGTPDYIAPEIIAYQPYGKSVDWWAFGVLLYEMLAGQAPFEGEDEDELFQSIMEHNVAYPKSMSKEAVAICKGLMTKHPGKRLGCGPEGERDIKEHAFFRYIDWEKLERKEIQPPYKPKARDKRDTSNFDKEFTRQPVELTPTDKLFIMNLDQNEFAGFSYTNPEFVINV

Row | Target | log2 fold change [1] | log2 fold change (filanesib) | log2 fold change (zotarolimus) | log2 fold change (idasanutlin) | log2 fold change (alisertib) | log2 fold change [2] | log2 fold change (gefitinib) | log2 fold change [3] | log2 fold change (lapatinib) | log2 fold change (pictilisib) | log2 fold change [4] | log2 fold change (crizotinib) | log2 fold change [5] | log2 fold change [6] | log2 fold change (duvelisib) | log2 fold change (gandotinib) | log2 fold change (tozasertib) | log2 fold change [7] | log2 fold change (doramapimod) | log2 fold change (ispinesib)
1 | PPP1R14A (UniProt Q96A00) | 0.016 | 0.031 | -0.028 | -0.013 | -0.041 | 0.039 | 0.012 | -0.079 | -0.057 | 0.017 | 0.078 | 0.011 | 0.005 | 0.003 | 0.06 | 0.106 | -0.017 | -0.049 | -0.086 | 0.319
2 | PPP2R5E (UniProt Q16537) | -0.044 | -0.056 | -0.009 | -0.191 | -0.024 | 0.205 | 0.002 | 0.033 | -0.024 | -0.118 | -0.024 | -0.15 | 0.037 | 0.105 | 0.078 | 0.167 | -0.072 | 0.015 | -0.01 | -0.024
3 | QRSL1 (UniProt Q9H0R6) | -0.01 | -0.087 | -0.028 | -0.128 | 0.022 | -0.005 | -0.007 | 0.017 | 0.003 | 0.06 | 0.046 | -0.04 | 0.212 (active) | -0.023 | 0.033 | 0.082 | -0.025 | 0.024 | -0.015 | -0.049
4 | PTTG1IP (UniProt P53801) | -0.013 | -0.186 | -0.124 | -0.004 | -0.046 | 0.038 | 0.158 | 0.007 | -0.096 | 0.086 | 0.043 | 0.1 | 0.102 | -0.044 | 0.118 | 0.094 | 0.107 | -0.075 | -0.106 | 
5 | PSMD8 (UniProt P48556) | -0.046 | 0.055 | -0.016 | 0.015 | -0.097 | -0.038 | -0.022 | -0.061 | 0.066 | 0.097 | 0.034 | 0.011 | -0.053 | 0.156 | -0.016 | 0.002 | 0.008 | 0.059 | 0.028 | 0.015
6 | POLR3B (UniProt Q9NW08) | 0.026 | 0.065 | 0.075 | 0.008 | -0.086 | 0.08 | 0.105 | -0.135 | 0.008 | -0.019 | 0.038 | -0.111 | -0.004 | 0.034 | 0.007 | -0.07 | 0.101 | 0.085 | 0.03 | -0.183
7 | PRKCB isoform 2 (UniProt P05771) | -0.011 | -0.022 | 0.046 | -0.028 | -0.051 | 0.035 | 0.001 | -0.036 | -0.008 | 0.035 | 0.019 | -0.039 | 0.039 | -0.063 | 0.035 | -0.079 | 0.018 | 0.032 | -0.01 | -0.017
8 | PYGL (UniProt P06737) | -0.028 | 0.043 | -0.007 | -0.015 | -0.03 | 0.095 | -0.013 | 0.051 | -0.075 | -0.122 | -0.122 | 0.003 | 0.026 | -0.019 | 0.03 | 0.013 | -0.022 | -0.023 | 0.001 | 0.015

— the supplement of paper PMC10849652
